Consider 18 molecules from PubChem BioAssay (NCATS).

Records with an inconclusive call do not appear. A call without a number means that no potency is given here. Active and inactive are the calls of the source. Calls come from the whole dose curve; as a rule, active = well fitted cell-killing curve with a large enough effect; inconclusive = small, poorly fitted or top-dose-only effect; inactive = flat fitted curve, though single readings scatter.

The assay in a line: Cellular viability qHTS for adrenocortical cancer (ACC) cell line NCI-H295R (AID 1963990). Note: nearly all actives have a fitted effect of over 60% in size. As to conditions: CellTiter-Glo ATP luminescence, 48 h; series mostly up to 46.1 µM. In a few lines: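 Readout: CellTiter-Glo luminescence, 20 min RT. Exposure: 48 h, 37C/5% CO2. Cells: NCI-H295R, ITS-DMEM serum-free. Range: up to 46 uM. Analysis: 4PL fit, IC50 plus efficacy.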
A general note: In qHTS, concentration-response curves come from the screen itself.
For `Cc1cccc(C(=O)O)c1O`, the Potency entry was “inactive”.

For the molecule `NCCNC(=O)c1ccc(Cl)cn1`, the Potency entry is “inactive”.

As to `NC(=O)NC1N=C([O][Al])NC1=O` (stereo not drawn), the Potency entry is “inactive”.

On to `NC(=O)c1ncn([C@@H]2O[C@H](CO)[C@@H](O)[C@H]2O)n1`, for which the Potency result was “inactive”.

For `CC(=O)N[C@H]1[C@H]([C@H](O)[C@H](O)CO)OC(C(=O)O)=C[C@@H]1N=C(N)N`, the Potency result was “inactive”.

As to `O=C(Oc1ccccc1)c1cccc(C(=O)Oc2ccccc2)c1`, the Potency result is “inactive”.

Take `CCCC(=O)O[C@]1(C(=O)COC(=O)CC)CC[C@H]2[C@@H]3CCC4=CC(=O)CC[C@]4(C)[C@H]3[C@@H](O)C[C@@]21C`: the Potency entry is “inactive”.

Take `Cc1ccc(C(C)C)c(O)c1`: the Potency entry is “inactive”.

In the case of `Cc1c(C(N)=O)cc([N+](=O)[O-])cc1[N+](=O)[O-]`, the Potency result is “inactive”.

Take `COc1ccccc1OCC1CNC(=O)O1` (stereo not drawn): the Potency entry is “inactive”.

As for `NS(=O)(=O)c1ccc(N2CCCCS2(=O)=O)cc1`, the Potency entry was “inactive”.

On to `O=C1c2cccc3c2[C@H](CCC3)CN1[C@@H]1CN2CCC1CC2`, for which the Potency result is “inactive”.

On to `COC(=O)N[C@@H](C)CNc1nccc(-c2cn(C(C)C)nc2-c2cc(Cl)cc(NS(C)(=O)=O)c2F)n1`, for which the Potency result is “inactive”.

Regarding `O=[N+]([O-])c1nccn1CO[C@@H](CO)[C@H](O)CO`, the Potency result was “inactive”.

As for `CC(=O)OCC(=O)[C@@]1(OC(C)=O)[C@@H](C)C[C@H]2[C@@H]3C[C@H](F)C4=CC(=O)C=C[C@]4(C)[C@@]3(F)[C@@H](O)C[C@@]21C`, the Potency result is “inactive”.

Turning to `CNCCc1ccccn1`, the Potency entry was “inactive”.

For `C[C@H](CN1CCCC1)C(=O)c1ccc(C(F)(F)F)cc1`, the Potency result was “inactive”.

For the molecule `CC1(C)S[C@@H]2[C@H](NC(=O)C(c3ccccc3)S(=O)(=O)O)C(=O)N2[C@H]1C(=O)O` (stereo partly drawn), the Potency entry is “inactive”.
